Measurements reported in PubChem BioAssay AID624330 (Southern Research Specialized Biocontainment Screening …, 2012).
Screen size: about 340,000 compounds; about 2,100 (0.62%) were called active.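 How the source made its calls: active means first-screen hits whose inhibition reached a set limit at any dose in the follow-up dose series; inconclusive means inhibition above the set first-screen limit but never retested; inactive means the rest.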 A selection follows. Entries with a potency or affinity are not part of this list.

Target: Rac GTPase-activating protein 1 (Homo sapiens) (UniProt Q9H0H5)
Assay: blockers of MgcRacGAP-driven Rac1 GTP hydrolysis – biochemical, ADP Hunter fluorescence, primary and confirmatory, confirmation (AID 624330);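 further: fluorescence reports GDP produced by GAP-driven GTP hydrolysis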
Conditions: MgcRacGAP-stimulated Rac1 GTP hydrolysis, at 30 µM, hits give high values, GST-tagged Rac1 F28L mutant substrate

Chain of Rac GTPase-activating protein 1 (Homo sapiens) (Q9H0H5 whole entry, looked up): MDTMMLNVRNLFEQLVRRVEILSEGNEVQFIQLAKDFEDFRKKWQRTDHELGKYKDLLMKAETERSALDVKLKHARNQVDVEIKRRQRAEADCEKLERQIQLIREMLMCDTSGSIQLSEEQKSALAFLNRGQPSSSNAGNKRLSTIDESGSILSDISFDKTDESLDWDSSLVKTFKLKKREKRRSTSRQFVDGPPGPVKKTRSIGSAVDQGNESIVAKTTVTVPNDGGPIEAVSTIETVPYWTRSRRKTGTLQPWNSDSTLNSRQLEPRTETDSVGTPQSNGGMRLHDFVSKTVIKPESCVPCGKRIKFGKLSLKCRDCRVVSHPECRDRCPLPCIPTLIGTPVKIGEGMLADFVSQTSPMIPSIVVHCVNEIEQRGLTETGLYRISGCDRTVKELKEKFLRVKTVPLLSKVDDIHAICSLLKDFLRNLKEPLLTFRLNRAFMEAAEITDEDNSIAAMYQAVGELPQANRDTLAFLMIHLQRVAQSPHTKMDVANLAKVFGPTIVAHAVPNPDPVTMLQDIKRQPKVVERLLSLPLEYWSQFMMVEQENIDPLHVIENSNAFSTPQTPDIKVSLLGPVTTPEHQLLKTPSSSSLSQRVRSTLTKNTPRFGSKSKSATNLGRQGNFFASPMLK

inhibition, inactive:
Cc1ccc(CN(C)C(=O)CSc2nnc3n2CCCCC3)c(C)c1 -1.85%
CCC(C(=O)OC)n1cnc2c(nnn2-c2cccc(Cl)c2)c1=O (configuration not stated) -2.79%
COc1ccc(N2CCN(C(=O)c3sc4ncn(CC(=O)N5CCCCC5)c(=O)c4c3C)CC2)cc1 22.1%
O=C(NC1CCSc2ccccc21)c1cc(S(=O)(=O)N2CCOCC2)ccc1Cl (configuration not stated) 0.41%
N#Cc1ccsc1NC(=O)CCN1C(=O)C2CCCCC2C1=O (configuration not stated) -1.49%
C/C(=N\NC(=O)c1c(Cl)cnn1C)c1cccc(NC(=O)c2ccc(C)cc2)c1 2.57%
COC(=O)/C(=C\c1ccc([N+](=O)[O-])cc1)NC(=O)c1ccccc1 -0.53%
CCO[C@@H]1OC(C(=O)NC2CC2)=C[C@H](c2ccccc2)[C@H]1CCCO 2.47%
COC1=C(Br)C(=O)c2ncccc2C1=O -0.95%
COC1=C(N)C(=O)c2nc(C)ccc2C1=O -3.53%
COc1ccc(CN(CC(=O)NCc2ccco2)C(=O)CNS(=O)(=O)c2ccc(C)cc2)cc1 -1.32%
COc1ccc(CCCN2CCC(CN3CCNC(=O)C3=O)CC2)cc1OC 15.8%
COc1ccc(/C=N/N2CCN(c3ccc(Cl)cc3)CC2)cc1O 13.4%
C[C@H](NC(=O)c1ccc(Cl)cc1)C(=O)NNC(=O)c1cccs1 4.07%
O=C(O)/C(=C\c1ccc(Cl)c([N+](=O)[O-])c1)c1ccc(S(=O)(=O)N2CCCCC2)s1 9.75%
COc1cc(/C=C/C(=O)OCC(=O)c2ccc[nH]2)cc(OC)c1OC 1.61%
COc1ccc(/C=C/C(=O)OCC(=O)c2ccc[nH]2)cc1 2.04%
O=C(/C=C/c1ccco1)OCC(=O)c1ccc(OC(F)F)cc1 7.34%
COc1cc(/C=C/C(=O)OCC(=O)c2c(N)n(C)c(=O)n(C)c2=O)ccc1O 17%
Cn1c(NN)nc2sc3c(c2c1=O)CC(C)(C)OC3 -17.1%
O=S(=O)(Nc1ccc(N2CCOCC2)cc1)c1ccc(F)cc1 6.7%
CSCC[C@H](NS(=O)(=O)c1ccc(C)cc1)C(=O)N1CCC(C(=O)N[C@@H](C)C(=O)O)CC1 -1.38%
O=C(CN1CCN(c2cccc(C(F)(F)F)c2)CC1)N(C1CC1)C1CCS(=O)(=O)C1 (configuration not stated) -5.48%
O=C(CN1CCN(c2ccc(F)cc2)CC1)N(C1CCCC1)C1CCS(=O)(=O)C1 (configuration not stated) 3.6%
CCOC(=O)c1c(C)[nH]c(C(=O)OCC(=O)Nc2cc(C)c(Cl)cc2OC)c1C 10.4%
Cc1ccc(NC(=O)N2CCCC2C(=O)NCc2ccc3c(c2)OCO3)cc1 (configuration not stated) 2.95%
CC(C)Nc1nc(Oc2ccc(=O)n(-c3ccccc3)n2)nc(N(C)C)n1 12%
COc1cccc(N2CCN(C(=S)Nc3ccc(C)cc3C)CC2)c1 12.4%
O=C(Nc1ccc(F)cc1)c1cncs1 9.26%
C=CC[n+]1ccc(/C=C2\C=Cc3cc(C)ccc3N2CC)c2ccccc21 17%
CC[n+]1c(/C=C2\C=C(C)CC(C)(C)C2)sc2ccccc21 31.8%
CCc1cc2c(SCC(=O)NC3CCCC3)ncnc2s1 6.67%
COc1cccc(NC(=O)[C@@H]2CCC(=O)N2C2OC(=O)c3ccccc32)c1 (some centres not stated) -0.84%
CC(=O)Nc1ccc(NC(=O)Cn2cnc(S(=O)(=O)N3CCOCC3)c2)cc1 -16.8%
Cc1ccc(CSCCNC(=O)CSCc2ccc([N+](=O)[O-])cc2)cc1 6.03%
Cc1ccc(CSCC(=O)NCCc2ccccc2)cc1 -4.12%
Cc1ccc(CNC(=O)CSCc2ccccc2)cc1 10.2%
Cc1ccc(CCNC(=O)CSCc2ccc(F)cc2)cc1 8.48%
CC1=C(C#N)C(c2ccc(O)cc2)C(C#N)=C(C)N1 11.8%
CCOc1ccc(NC(=O)CN2CCN(CC(=O)Nc3ccc(C(=O)OC)cc3)CC2)cc1 6.74%
C/C(=N\NC(=O)Cn1nc(C)c([N+](=O)[O-])c1C)c1ccc(Cl)s1 5.29%
COC(=O)c1scc2c(=O)cc(C(F)(F)F)[nH]c12 6.18%
Cc1cc(OCC(=O)N(C(C)C)C(C)C)cc(C)c1Br 7.37%
COc1ccc(/C=N/N2CCN(c3ccccc3OC)CC2)cc1OC 1.46%
COc1ccccc1N1CCN(/N=C(\C)c2ccc(O)cc2)CC1 8.49%
COc1ccc(/C=N/N2CCN(c3ccccc3OC)CC2)cc1Br 5.46%
COc1ccc(/C=N/N2CCN(C)CC2)cc1OC 4.11%
COc1cc(/C=N/N2CCN(Cc3ccc(C)cc3)CC2)cc(OC)c1O 25.8%
CC(=O)Oc1ccc(/C(C)=N/N2CCN(Cc3ccc(C)cc3)CC2)cc1 -1.21%
COc1ccc(/C=N/N2CCOCC2)cc1O 6.98%
COc1ccccc1N1CCN(/N=C(\C)c2ccccc2O)CC1 9.26%
COc1ccc(-c2cc([C@H]3[C@H]4C=CC[C@@H](C)[C@@H]4C(=O)N3Cc3ccccc3)ccc2F)cc1 4.49%
CCC(C)N(C(=O)COC(=O)c1ccc(=O)n(Cc2ccccc2)n1)C1CCS(=O)(=O)C1 (configuration not stated) 2.85%
CSc1nc(C(=O)N2CCc3c([nH]c4ccccc34)C2c2ccccn2)cs1 (configuration not stated) 3.69%
CCCCNC(=O)Cn1c(=O)c2c(ncn2CCC(C)C)n(Cc2ccccc2)c1=O 6.76%
CCOC(=O)/C=C1\SCC(=O)N1CC(=O)NC(c1ccccc1)c1ccccc1 5.26%
CN(CC(=O)Nc1cccc(F)c1)C(=O)CSc1ccccc1 1.63%
COc1ccccc1N1CCN(/N=C/c2cc(OC)c(OC)c(OC)c2)CC1 -2.37%
COc1ccccc1N1CCN(/N=C/c2cccc(O)c2)CC1 10.5%
COc1ccccc1N1CCN(/N=C/c2cccc(OC)c2O)CC1 -28.4%
COc1ccccc1N1CCN(/N=C\c2ccccc2)CC1 -17.8%
CC1CCCCC1NC(=O)CSc1nnc(CC(=O)Nc2ccccc2F)n1C (configuration not stated) 5.96%
O=C(C[C@@H]1C/C=C/CC[C@@H](Cc2ccc(F)cc2)C(=O)OCCNC1=O)N[C@H](CO)Cc1ccccc1 3.03%
COCC1CCN(Cc2cn(C)nc2-c2cccc(Cl)c2)C1 (configuration not stated) 1.3%
O=C(CCc1nnc2ccc(NCc3ccc(F)cc3)nn12)NC1CCCC1 12.4%
c1ccc(CNCc2ccc3c(c2)OCO3)nc1 4.13%
CC(C)C(=O)N(Cc1ccc2c(c1)OCO2)Cc1ccccn1 7.22%
O=C(CN1CCCc2ccccc21)Nc1cccc(S(=O)(=O)N2CCCC2)c1 9.73%
CNCc1c(C)nn(-c2ccccc2)c1C 8.94%
CCn1ccnc1CN(C)Cc1nc(-c2ccccc2)no1 -3.37%
CC(=O)Nc1ccc(NC(=O)CSCc2ccccc2Cl)cc1 10.3%
C/C(=N\NC(=O)CSCc1ccccc1Cl)c1cccc(NC(=O)c2ccccc2)c1 4.95%
Cc1ccccc1Nc1nc(N)nc(COC(=O)c2ccc3c(c2)OCCO3)n1 12.6%
O=C(Nc1ccccc1C(=O)Nc1ccc(F)cc1)c1ccco1 6.4%
CCOc1ccc(S(=O)(=O)N2CCN(C(=O)c3ccc(C)c(S(=O)(=O)N4CCOCC4)c3)CC2)cc1 5.86%
COc1ccc(CN2CCN(C(=O)CC(C)C)CC2)cc1 26.1%
COc1ccc(C(=O)N2CCN(C(=O)CC(C)C)CC2)cc1OC -1.21%
COc1ccc(C(=O)N2CCN(Cc3cc(OC)c(O)c(OC)c3)CC2)cc1OC 18.5%
CCOc1cc(CN2CCCCCC2)ccc1OC 25.5%
COc1ccc(CN2CCN(C(=O)CC(C)C)CC2)cc1Br 26.2%
COc1cc(OC)c(OC)cc1CN1CCN(C(=O)CC(C)C)CC1 12.8%
C=CCN1C(=O)c2ccc(C(=O)N(C)CC(=O)Nc3ccccc3Cl)cc2C1=O -7.53%
CCOC(=O)c1ccc(NC(=O)c2nc[nH]c2C(=O)NCCCNC(=O)c2[nH]cnc2C(=O)Nc2ccc(C(=O)OCC)cc2)cc1 -0.79%
COc1ccc(N=Cc2c(O)c3ccccc3oc2=O)cc1 10.7%
COC(=O)c1ccccc1NC(=S)NC(=O)COc1ccccc1Cl 2.61%
CCOc1ccc(-n2c(-c3ccco3)n[nH]c2=S)cc1 15.8%
O=C(COC(=O)c1cccs1)NCCc1ccc(F)cc1 4.76%
CC1CC(C)(C)N(C(=O)CN2C(=O)CCC2=O)c2ccccc21 (configuration not stated) -0.11%
Cc1ccc2c(c1)C(C)CC(C)(C)N2C(=O)NC1CCCCC1 (configuration not stated) 3.06%
CN1CCN(CC(=O)N2c3ccccc3C(C)(c3ccccc3)CC2(C)C)CC1 (configuration not stated) 10.3%
CC1CC(C)(C)N(C(=O)CN2C(=O)c3ccccc3C2=O)c2ccccc21 (configuration not stated) 2.35%
CCN(CC)C(=O)[C@H]1C[C@H](CC(=O)NCCCN(C)C)C(=O)N2CCc3c([nH]c4ccc(Cl)cc34)[C@]12C 4.62%
